This is an account of results in PubChem BioAssay AID1210 (NMMLSC, 2008).

The experiment deals with Estrogen receptor beta (Homo sapiens) (UniProt Q92731). Put plainly: displacement of fluorescent estrogen from ERbeta – cell-based, Cos7 ERbeta-GFP, flow cytometry, primary screen (AID 1210).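 Note: 0% = DMSO vehicle wells and 100% = complete loss of labeled estradiol signal.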 The settings on record: fluorescent estrogen binding, ligand binding inhibition, at 0.1 µM, stronger effect = higher value. For orientation: In flow cytometry, cells or beads pass a laser one at a time.
Estrogen receptor beta (Homo sapiens), sequence (Q92731 whole entry, looked up): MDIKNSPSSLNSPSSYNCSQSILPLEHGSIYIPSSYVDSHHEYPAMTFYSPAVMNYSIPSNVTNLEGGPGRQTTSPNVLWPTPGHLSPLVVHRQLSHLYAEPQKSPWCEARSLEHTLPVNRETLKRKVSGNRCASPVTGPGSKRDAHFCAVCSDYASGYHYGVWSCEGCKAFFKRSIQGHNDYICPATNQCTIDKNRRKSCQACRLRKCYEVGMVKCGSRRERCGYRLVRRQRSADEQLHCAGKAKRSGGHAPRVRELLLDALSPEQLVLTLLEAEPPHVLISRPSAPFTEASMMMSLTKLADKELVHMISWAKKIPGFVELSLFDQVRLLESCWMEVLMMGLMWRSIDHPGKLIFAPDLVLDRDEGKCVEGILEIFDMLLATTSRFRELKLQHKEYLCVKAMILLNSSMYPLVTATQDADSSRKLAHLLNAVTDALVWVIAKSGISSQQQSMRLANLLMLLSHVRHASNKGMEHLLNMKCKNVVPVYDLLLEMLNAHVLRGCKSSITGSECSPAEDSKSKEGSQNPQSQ
For `Cc1ccc(-c2csc(NC(=O)c3ccno3)n2)cc1`, the inhibition (usually the change of the read-out against control, counted positive when it falls) worked out at 28%. The figure for `Cc1ccc(C)c(/C(O)=C2/C(=O)C(=O)N(CCN3CCOCC3)C2c2ccco2)c1` (centres undefined) is 17%; for `Cc1cc(C(=O)O)ccc1-n1c(C)ccc1C` it is 49%; for `O=C(Cn1ncc2c(=O)oc3ccccc3c21)Nc1nc2ccccc2s1` it is 7%.

`O=C(Nc1ccc(-c2nc3ccc(NC(=O)c4cccs4)cc3[nH]2)cc1)c1cccs1` displayed an inhibition of 18%. With `O=C(NC1CCN(C(=O)N2c3ccccc3Sc3ccccc32)CC1)c1ccccc1Cl` the figure was 23%; with `C/C=C/COC(=O)c1[nH]c2c(c1C)C(=O)CC(c1ccco1)C2` (centres undefined), 11%. With `CC(C)(C)NC(=O)c1ccc2c(c1)C1C3CCC(C3)C1C(c1ccccc1)N2` (centres undefined) the figure was 64%; with `COc1ccc(NC(=O)CSc2nc3ccccc3c3nc4ccccc4n23)cc1`, 44%. With `Cc1nc(-c2ccc(O)c(O)c2)cs1` the figure was 4%; with `Cc1ccc(C(=O)N/N=C/c2ccc([N+](=O)[O-])s2)cc1`, 58%. Compound `COc1cc(NC(=O)c2cccs2)c(C(=O)OCC(=O)NC(=O)NCc2ccccc2)cc1OC` registered an inhibition of 17%.

`O=C(Nc1cccc2cccc(NC(=O)c3ccco3)c12)c1ccco1` gave an inhibition of 22%. The figure for `Cc1cc(-c2nn3c(-c4ccccc4)nnc3s2)c2ccccc2n1` is 45%; for `O=C(O)C1CSC(c2coc3ccccc3c2=O)N1` (centres undefined) it is 46%; for `Cc1occc1C(=O)NCc1cccc(CNC(=O)c2ccoc2C)c1` it is 10%. With `Cc1cccc(N2CCN(C(=O)c3cc4c(=O)n(C)c5ccccc5c4n3C)CC2)c1C` the figure was 27%. As to `CC1CCCN(c2nc3c(c(=O)[nH]c(=O)n3C)n2Cc2ccccc2Cl)C1` (centres undefined), the inhibition came out at 32%.

Take `Cn1c(SCC(=O)Nc2sccc2C#N)nnc1-c1ccccc1`: the inhibition came out at 13%.

With `COC(=O)c1cc(-c2c(C)oc3cc(O)ccc3c2=O)c(C)o1`, the inhibition turned out to be 1%. As to `CSc1ccccc1NC(=O)c1noc2c1CCC2`, the inhibition was found to be 12%. For the compound `Cc1snc2sc(C(=O)c3ccc(Br)cc3)c(N)c12`, the inhibition amounted to 20%. In turn, `COc1ccc(OC)c(C(=O)CSc2nnc(-c3ccc(OC)c(OC)c3)o2)c1` yielded an inhibition of 12%.

The compound `CCc1nc(N)nc(N)c1-c1ccc(Cl)cc1` displayed an inhibition of 25%.

In the case of `Cc1ccc(-n2nnnc2SCC(=O)Nc2ccc3c(c2)COC3=O)cc1C`, the inhibition is 2%.

Take `COc1cc(C2Nc3c(F)cccc3C3C=CCC32)cc(Br)c1OC` (centres undefined): the inhibition was 25%.

`COc1cc(C(=O)Nc2nnc(-c3sccc3C)s2)cc(OC)c1OC` yielded an inhibition of 34%. The figure for `COCCCn1c(Cc2csc(Nc3cccc(Cl)c3)n2)nnc1SCC(=O)OC1CCCCC1` is 29%; for `C1CCC(c2nn3c(-c4n[nH]c5c4CCC5)nnc3s2)CC1` it is 19%. With `CCOc1cc(C2CC(=O)c3c(ccc4ccccc34)N2)ccc1O` (centres undefined) the figure was 8%; with `COc1ccc(NC(=O)C(NC(=O)c2ccc(=O)[nH]c2)c2ccc(C)cc2)cc1` (centres undefined), 12%; with `COc1ccc(C2CC(c3cccs3)=NN2c2ccc(C=O)cc2)cc1` (centres undefined), 29%.

Take `CC1CCN(S(=O)(=O)c2ccc(NC(=O)Cc3cccs3)cc2)CC1`: the inhibition was 33%. On to `N#CC(C(=O)Nc1ccc(Cl)cc1)=C1Nc2ccccc2N1`, for which the inhibition is 21%. `O=C1c2ccccc2C(=O)N1/N=C/c1ccc(O)c(O)c1` had an inhibition of 54%.

Turning to `O=C(Nc1ccccc1N1CCOCC1)c1cc(-c2ccco2)nc2ccccc12`, the inhibition came out at 28%. With `Oc1c(C=Nc2cccc3cccnc23)sc2ccccc12` the figure was 30%; with `Cc1cc(C)n2nc(SCc3cc(=O)oc4cc(O)ccc34)nc2n1`, 19%. Regarding `Cc1oc2c(C)c(O)ccc2c(=O)c1N1C(=O)c2ccccc2C1=O`, the inhibition was 18%.
